# Assay results as given in PubChem BioAssay.
# Activity calls are given as the source filed them.
# Experiments:
# [1] = system: Plasmodium falciparum Sir2 (PF13_0152, Sir2A); assay: pfSir2 binders on small-molecule microarrays, primary screen, biochemical, small-molecule microarray, 635 nm fluorescence (AID 1098); conditions: small-molecule microarray binding, fluorescence 635 nm; higher = more signal;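 note: score merges spot fluorescence intensity with its signal-to-noise ratio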
# [2] = small-molecule microarray binders of probe aDKK1, primary screen, biochemical, biotinylated probe, 635/667 nm fluorescence (AID 1099); conditions: higher = more signal;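 note: score merges 667nm spot fluorescence with signal to noise across triplicate slides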
# [3] = small-molecule microarray binders of probe aCHRDL2, primary screen, biochemical, biotinylated probe, 635/667 nm fluorescence (AID 1100); conditions: higher = more signal
# [4] = splicing luciferase reporter signal modulators, primary screen, spliceosome inhibition project, cell-based, HEK293, splice +/- reporter (AID 1101); conditions: luminescence, 24 h, higher = more signal, called active from +8 up or from −8 down;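 note: HEK293 cells carrying a splicing-competent luciferase reporter gene; test concentration not given here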
# [5] = molecular target: Fibroblast growth factor 10 (Homo sapiens) (UniProt O15520); assay: FGF10 binders on small-molecule microarrays, primary screen, biochemical, small-molecule microarray, 635 nm fluorescence (AID 1102); conditions: FGF10 binding, fluorescence 635 nm, higher = more signal
# [6] = system: glycogen synthase kinase-3 (GSK3A per assay name; protocol says GSK3B); assay: GSK3 binders on small-molecule microarrays, primary screen, biochemical, small-molecule microarray, 635 nm fluorescence, GSK3A (AID 1103); conditions: small-molecule microarray binding, fluorescence 635 nm; higher = more signal; note: the record names both GSK3A and GSK3B
# [7] = molecular target: Epidermal growth factor receptor (Homo sapiens) (UniProt P00533); assay: EGFR binders on small-molecule microarrays, primary screen, biochemical, small-molecule microarray, 635 nm fluorescence (AID 1104); conditions: EGFR binding, higher = more signal;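 note: score merges 667 nm emission intensity with spot signal to noise over triplicate slides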
# [8] = molecular target: Follistatin-related protein 3 (Homo sapiens) (UniProt O95633); assay: FSTL3 binders on small-molecule microarrays, primary screen, biochemical, small-molecule microarray, 635 nm fluorescence (AID 1105); conditions: FSTL3 binding, higher = more signal;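 note: score merges emission near 667 nm and signal to noise per printed spot across three slides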
# [9] = molecular target: Dickkopf-related protein 1 (Homo sapiens) (UniProt O94907); assay: DKK1 binders on small-molecule microarrays, primary screen, biochemical, small-molecule microarray, 635 nm fluorescence scan (AID 1106); conditions: DKK1 binding, higher = more signal;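 note: score merges emission near 667 nm with signal to noise over three replicate slides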
# [10] = system: Inhibin beta A chain (activin A); assay: INHBA (activin A) binders on microarrays, primary screen, biochemical, small-molecule microarray, 635 nm fluorescence scan (AID 1107); conditions: small-molecule microarray binding, higher = more signal;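 note: mouse activin A protein probed at 4.33 µg/mL on printed slides; score merges bound-protein fluorescence near 667 nm with spot signal-to-noise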
# [11] = system: Human papillomavirus type 1a protein E7 (residues 44-93); assay: HPV1a E7 fragment binders on microarrays, primary screen, biochemical, small-molecule microarray, residues 44-93, 635 nm fluorescence (AID 1108); conditions: small-molecule microarray binding, fluorescence 635 nm; higher = more signal;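 note: E7 fragment applied at 1 µg/mL in TBST for 1 h at 4 C; score combines spot fluorescence with its signal to noise ratio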
# [12] = modulators of HCV replicon luciferase signal, primary screen, HCV replication inhibitor project, Huh7 cells, luciferase reporter (AID 1109); conditions: 48 h, higher = more signal;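 note: huh7 hepatoma cells harbouring a luciferase neomycin HCV replicon reporter; luciferase luminescence as measure of HCV replicon replication; test concentration not given here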
# [13] = molecular target: Left-right determination factor 2 (Homo sapiens) (UniProt O00292); assay: LEFTY2 binders on small-molecule microarrays, primary screen, biochemical, small-molecule microarray, 635 nm fluorescence scan (AID 1110); conditions: LEFTY2 binding, higher = more signal
# [14] = molecular target: Calmodulin-1 (Homo sapiens) (UniProt P0DP23); assay: CALM1 binders on microarrays, EGTA buffer, profiling panel, biochemical, small-molecule microarray, Cy5-labelled CALM1 (AID 1111); conditions: Cy5-CALM1 binding fluorescence, higher = more signal;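 note: labelled calmodulin applied in Tris saline Tween buffer holding calcium plus EGTA and DTT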
# [15] = molecular target: Calmodulin-1 (Homo sapiens) (UniProt P0DP23); assay: calcium-bound CALM1 binders on microarrays, profiling panel, artefact control for SMM control-protein annotation, biochemical, small-molecule microarray, Cy5-labelled CALM1, plus calcium (AID 1112); conditions: Cy5-CALM1 binding fluorescence, higher = more signal;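 note: score merges spot fluorescence with signal to noise from triplicate slides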
# [16] = small-molecule microarray binders of probe aWnt5a, primary screen, biochemical, biotinylated probe, 635/667 nm fluorescence (AID 1113); conditions: higher = more signal;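 note: score merges 667 nm fluorescence intensity with signal-to-noise per printed feature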
# [17] = small-molecule microarray binders of probe aShh, primary screen, biochemical, biotinylated probe, 635/667 nm fluorescence (AID 1114); conditions: higher = more signal;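 note: probe is biotin-labelled aShh protein from a stem cell growth factor screen; measures binding of labelled protein to compounds printed on the slide; score merges feature fluorescence at 667 nm with signal-to-noise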
# [18] = small-molecule microarray binders of probe aNog, primary screen, biochemical, biotinylated probe, 635/667 nm fluorescence (AID 1115); conditions: higher = more signal;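 note: probe is biotinylated aNog protein used at 0.15 µg/mL for 1 h at 4 C; z-score combines 667 nm fluorescence of each spot with its signal to noise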
# [19] = molecular target: Torsin-1A-interacting protein 1 (Homo sapiens) (UniProt Q5JTV8); assay: LAP1 binders from COS7 cell lysate, primary screen, small-molecule microarray, 635/667 nm fluorescence (AID 1116); conditions: COS7-hLAP1 lysate binding, 635 nm fluorescence, higher = more signal
# [20] = molecular target: Alpha-bungarotoxin (Bungarus multicinctus) (UniProt P60615); assay: alpha-bungarotoxin binders on microarray, profiling panel, artefact control for SMM control protein annotation, biochemical, small-molecule microarray, Alexa647 label, 635/667 nm fluorescence (AID 1117); conditions: alpha-BTX-A647 binding fluorescence, higher = more signal
# Sequence of Alpha-bungarotoxin (Bungarus multicinctus) (P60615 whole entry, looked up): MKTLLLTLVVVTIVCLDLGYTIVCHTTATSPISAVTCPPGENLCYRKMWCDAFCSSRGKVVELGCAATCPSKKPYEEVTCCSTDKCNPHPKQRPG
# Sequence of Fibroblast growth factor 10 (Homo sapiens) (O15520 whole entry, looked up): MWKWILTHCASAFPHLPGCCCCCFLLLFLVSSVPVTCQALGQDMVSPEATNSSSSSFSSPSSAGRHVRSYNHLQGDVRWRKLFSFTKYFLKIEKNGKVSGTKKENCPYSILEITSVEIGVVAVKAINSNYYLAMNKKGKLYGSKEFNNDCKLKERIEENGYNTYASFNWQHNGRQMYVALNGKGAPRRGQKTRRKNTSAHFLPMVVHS
# Sequence of Follistatin-related protein 3 (Homo sapiens) (O95633 whole entry, looked up): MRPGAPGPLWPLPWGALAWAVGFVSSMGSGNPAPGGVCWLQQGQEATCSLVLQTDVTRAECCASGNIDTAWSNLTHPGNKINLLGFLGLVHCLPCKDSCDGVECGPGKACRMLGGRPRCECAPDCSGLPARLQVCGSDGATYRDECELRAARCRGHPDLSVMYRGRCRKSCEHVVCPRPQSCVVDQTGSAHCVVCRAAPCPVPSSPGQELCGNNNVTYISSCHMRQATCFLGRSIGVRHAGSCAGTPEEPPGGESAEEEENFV
# Sequence of Torsin-1A-interacting protein 1 (Homo sapiens) (Q5JTV8 whole entry, looked up): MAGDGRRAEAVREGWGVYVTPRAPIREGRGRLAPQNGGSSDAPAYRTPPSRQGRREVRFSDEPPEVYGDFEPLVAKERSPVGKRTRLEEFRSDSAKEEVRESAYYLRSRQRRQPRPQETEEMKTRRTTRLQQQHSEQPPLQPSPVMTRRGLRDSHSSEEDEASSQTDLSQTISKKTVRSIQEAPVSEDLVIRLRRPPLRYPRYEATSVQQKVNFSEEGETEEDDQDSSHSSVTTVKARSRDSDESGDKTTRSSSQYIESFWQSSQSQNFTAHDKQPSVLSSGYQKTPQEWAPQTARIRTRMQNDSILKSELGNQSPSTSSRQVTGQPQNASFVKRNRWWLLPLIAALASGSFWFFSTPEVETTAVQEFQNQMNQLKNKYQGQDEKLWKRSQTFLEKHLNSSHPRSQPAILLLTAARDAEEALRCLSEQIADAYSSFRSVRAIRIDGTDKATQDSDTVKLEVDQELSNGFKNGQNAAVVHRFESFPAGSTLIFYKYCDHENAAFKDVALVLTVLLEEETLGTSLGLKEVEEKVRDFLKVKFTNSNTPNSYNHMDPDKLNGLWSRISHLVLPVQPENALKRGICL
# Sequence of Dickkopf-related protein 1 (Homo sapiens) (O94907 whole entry, looked up): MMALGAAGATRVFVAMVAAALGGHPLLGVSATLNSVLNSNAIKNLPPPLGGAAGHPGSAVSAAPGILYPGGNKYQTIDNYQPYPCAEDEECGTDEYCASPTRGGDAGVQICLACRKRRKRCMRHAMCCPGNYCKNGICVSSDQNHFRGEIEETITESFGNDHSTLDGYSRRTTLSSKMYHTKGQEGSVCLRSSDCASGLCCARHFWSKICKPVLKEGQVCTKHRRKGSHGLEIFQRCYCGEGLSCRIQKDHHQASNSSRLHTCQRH
# Sequence of Epidermal growth factor receptor (Homo sapiens) (P00533 whole entry, looked up): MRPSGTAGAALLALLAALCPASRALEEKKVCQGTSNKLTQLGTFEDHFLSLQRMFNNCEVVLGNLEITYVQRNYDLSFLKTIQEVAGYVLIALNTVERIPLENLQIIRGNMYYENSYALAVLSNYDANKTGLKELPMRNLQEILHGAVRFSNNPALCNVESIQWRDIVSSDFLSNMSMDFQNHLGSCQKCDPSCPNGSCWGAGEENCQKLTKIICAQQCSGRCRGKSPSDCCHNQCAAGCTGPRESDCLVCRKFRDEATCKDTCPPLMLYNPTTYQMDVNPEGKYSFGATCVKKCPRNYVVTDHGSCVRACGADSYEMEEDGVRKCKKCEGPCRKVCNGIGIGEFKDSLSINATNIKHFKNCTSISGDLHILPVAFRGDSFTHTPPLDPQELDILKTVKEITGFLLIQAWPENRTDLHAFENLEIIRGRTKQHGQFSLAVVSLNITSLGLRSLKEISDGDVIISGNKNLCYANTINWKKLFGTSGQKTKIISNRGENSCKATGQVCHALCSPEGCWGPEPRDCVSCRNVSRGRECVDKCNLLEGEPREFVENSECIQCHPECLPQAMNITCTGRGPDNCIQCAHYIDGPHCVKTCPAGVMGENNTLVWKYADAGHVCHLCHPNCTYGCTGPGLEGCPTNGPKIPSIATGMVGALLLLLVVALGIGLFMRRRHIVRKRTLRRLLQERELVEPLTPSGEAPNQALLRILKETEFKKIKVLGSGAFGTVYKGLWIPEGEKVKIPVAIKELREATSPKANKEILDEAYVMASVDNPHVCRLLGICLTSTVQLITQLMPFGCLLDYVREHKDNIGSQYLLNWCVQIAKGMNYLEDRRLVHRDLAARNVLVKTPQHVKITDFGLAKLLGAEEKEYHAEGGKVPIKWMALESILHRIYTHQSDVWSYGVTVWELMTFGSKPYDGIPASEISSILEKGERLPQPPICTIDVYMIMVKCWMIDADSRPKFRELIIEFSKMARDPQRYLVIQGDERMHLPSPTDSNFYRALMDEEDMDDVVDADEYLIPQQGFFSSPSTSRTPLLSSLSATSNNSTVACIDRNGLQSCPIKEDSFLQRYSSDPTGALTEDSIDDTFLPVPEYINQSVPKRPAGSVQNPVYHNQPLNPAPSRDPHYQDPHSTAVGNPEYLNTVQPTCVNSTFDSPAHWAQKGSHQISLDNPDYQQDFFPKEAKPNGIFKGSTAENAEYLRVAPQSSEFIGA
# Sequence of Left-right determination factor 2 (Homo sapiens) (O00292 whole entry, looked up): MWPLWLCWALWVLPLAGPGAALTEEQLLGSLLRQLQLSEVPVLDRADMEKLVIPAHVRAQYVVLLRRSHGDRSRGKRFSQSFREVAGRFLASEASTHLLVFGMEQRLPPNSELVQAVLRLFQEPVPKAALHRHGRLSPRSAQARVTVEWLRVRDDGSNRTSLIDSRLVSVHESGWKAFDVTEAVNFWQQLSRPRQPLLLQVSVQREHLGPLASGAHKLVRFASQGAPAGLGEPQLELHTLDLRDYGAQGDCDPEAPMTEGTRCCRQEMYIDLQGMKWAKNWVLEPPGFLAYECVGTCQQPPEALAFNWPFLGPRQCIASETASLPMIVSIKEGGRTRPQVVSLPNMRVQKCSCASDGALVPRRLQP
Structure (SMILES),composite z-score [1],composite z-score [2],composite z-score [3],z-score [4],composite z-score [5],composite z-score [6],composite z-score [7],composite z-score [8],composite z-score [9],composite z-score [10],composite z-score [11],z-score [12],composite z-score [13],composite z-score [14],composite z-score [15],composite z-score [16],composite z-score [17],composite z-score [18],composite z-score [19],composite z-score [20]
CCOC(=O)C1=CC[C@@H](c2ccc(C(F)(F)F)cc2)N(S(=O)(=O)c2ccc(C)cc2)[C@H]1c1ccccc1,0.544,1,1.12,-2.54 (inactive),0.485,1.31,-0.0946,0.799,-0.305,-0.0699,0.277,-1.1,0.221,2.08,0.55,0.201,0.109,1.43,1.51,1.56
COC(=O)c1c2oc(c1C(=O)OC)C(=O)NC1(CCCCC1)c1cn(nn1)C[C@H](Cc1ccccc1)NC(=O)N[C@H](CO)CC2,-0.856,0.0173,-0.709,-0.365 (inactive),1.15,0.386,0.0053,0.34,0.25,-0.007,0.973,-0.791,0.23,0.0166,-0.396,-0.0955,-0.237,-0.321,0.227,0.531
O=C1C2C=CC(C(O)C=Cc3ccc([N+](=O)[O-])cc3)N(n3cnnc3)C2C(=O)N1Cc1ccccc1 (stereo not given),1.53,0.341,0.832,0.243 (inactive),0.466,0.587,-0.0912,0.906,0.377,1.17,1.34,-0.93,-0.368,0.596,-0.143,0.0633,-0.0035,0.977,0.832,1.39
C=CC[C@@]1(C(=O)N2CCCCC2)N=C(c2ccc(OCCCO)cc2)O[C@@H]1c1ccccc1CN=[N+]=[N-],1.23,0.952,1.04,-0.431 (inactive),0.666,-0.0684,0.17,1.15,-0.187,0.711,1.48,-2.39,0.0868,1.75,0.797,0.104,0.57,1.18,1.76,2.05
[N-]=[N+]=NCc1ccccc1[C@@H]1OC(c2ccc(OCCCO)cc2)=N[C@]1(CCS(=O)(=O)c1ccccc1)C(=O)N1CCCCC1,1.65,0.0798,0.904,-0.162 (inactive),0.828,1.29,0.453,1.19,-0.154,1.08,1.48,-1.87,0.334,1.79,0.415,0.0873,0.333,-0.316,1.04,1.34
[N-]=[N+]=NCc1ccccc1[C@@H]1OC(c2ccc(OCCCO)cc2)=N[C@]1(CCS(=O)(=O)c1ccccc1)C(=O)N1CCOCC1,1.46,1.27,1.31,-1.56 (inactive),1.04,1.12,0.117,1.07,-0.242,0.933,1.41,-1.82,-0.141,1.72,0.443,0.0357,0.0381,0.113,2,2.04
CCOC(=O)[C@H]1C/C=C/C[C@H](C(=O)OCC)C(=O)O[C@H]2[C@@H](OC)O[C@H](CO)[C@@H](OC(=O)c3ccc(Br)cc3)[C@@H]2OC1=O,-0.009,-0.444,0.44,-1.25 (inactive),0.88,-0.51,0.0445,0.366,0.34,0.802,0.215,-2.74,0.466,0.389,0.502,-0.0704,0.134,0.0795,0.863,0.369
CC(C)=CCCC(C)=CC(O)C1C=CC2C(=O)N(c3ccccc3)C(=O)C2N1Nc1ccc(C(C)C)cc1 (stereo not given),0.855,-0.0008,0.816,0.433 (inactive),0.691,0.615,-0.0514,0.966,-0.609,0.583,1.45,-0.0821,-0.0675,0.943,0.415,0.163,0.0839,1.6,0.203,0.925
C=C[C@H](C)[C@@H](OC(=O)Nc1ccc(SC)cc1)c1ccc(O)c2ccccc12,1.3,-0.118,0.216,-0.8 (inactive),1.33,1.28,1.07,1.44,1.34,0.482,1.41,-0.751,1.23,0.988,-0.0069,-0.101,-0.0553,-0.343,0.575,0.893
COc1ccc([Si](C)(C)[C@@H]2[C@@H](CCn3cc([C@H](O)c4ccccc4)nn3)O[C@]3(C(=O)N(Cc4cccc(N5CCC5=O)c4)c4ccccc43)[C@H]2C)cc1,0.647,-0.386,-0.0143,1.41 (inactive),0.483,-0.502,0.0403,-0.304,0.589,0.521,-0.206,-2.78,0.187,-0.15,-0.263,-0.0919,-0.0035,-0.0211,0.392,0.0808
O=C1C2C=CC(C(O)COCc3ccccc3)N(Nc3ccc([N+](=O)[O-])cc3)C2C(=O)N1c1ccccc1 (stereo not given),1.06,0.735,0.889,-1.44 (inactive),1.05,1.32,0.42,1.22,0.111,0.976,1.44,-1.36,0.308,0.823,-0.432,0.0317,0.213,0.525,0.548,1.31
CCOC(=O)C[C@H]1[C@H](OC(=O)c2ccc(-c3ccccc3)cc2)[C@@H](NC(=O)c2ccccc2)c2cc(OCCCO)ccc2N1C(=O)Cc1ccc(OC)cc1,-0.881,-0.0345,0.565,-0.486 (inactive),0.241,-0.919,0.0903,-0.56,-0.237,0.54,-0.149,-1.41,0.199,0.594,0.534,-0.1,-0.147,-0.18,0.328,0.281
COCCCNC(=O)[C@@]1(Sc2ccc(C)cc2)CC(=O)N(Cc2ccccc2Cl)[C@@H]1c1ccc(CO)cc1,1.36,0.0942,0.0166,-0.87 (inactive),0.977,0.56,0.491,1.36,0.553,0.595,1.36,-1.75,0.585,0.532,-0.184,0.0706,0.275,-0.205,0.566,1.25
C=C(CCCC)C(=O)CC[C@H](OC(=O)c1cccnc1)c1ccc(OCCO)cc1,0.142,-0.117,0.27,0.98 (inactive),-0.0659,-0.0084,-0.317,-0.173,0.183,0.877,-0.574,-3.61,-0.327,-0.556,-0.736,-0.0455,0.296,0.406,0.656,0.551
CC(C)CCC[C@@H](C)[C@H]1CC[C@@]2(C)C3=C(CC[C@]12C)[C@@]1(C)CC[C@H](OC(=O)c2ccc(C(F)(F)F)nc2)C(C)(C)C1CC3 (stereo not given in full),0.22,-0.514,-0.491,-0.895 (inactive),0.595,0.714,0.471,0.627,0.418,-0.0544,0.592,0.336,0.31,-0.0347,-0.337,-0.162,0.0141,-0.68,0.69,0.328
COCCOC(=O)N1C(=O)[C@@]2(c3cc(C#CC4(O)CCCCCC4)ccc31)[C@H](C(=O)Nc1nc3ccccc3s1)[C@H]1C(=O)O[C@H](c3ccccc3)[C@H](c3ccccc3)N1[C@@H]2c1ccc(OCCO)cc1,1.28,0.0895,0.0903,-0.426 (inactive),1.25,1.3,0.583,1.37,0.84,0.8,1.31,-2.33,0.726,0.693,-0.271,-0.169,0.138,0.0824,-0.105,1.21
O=C1NC(=O)C2C1C=CC(C(O)C1CC=CCC1)N2Nc1ccccn1 (stereo not given),1.27,0.228,0.21,1.17 (inactive),0.946,0.0089,1.25,0.179,1.33,1.75,-0.643,-0.268,0.571,-0.282,-0.589,-0.0643,-0.147,-0.0852,1.22,-0.29
C=CCNC(=O)[C@H]1[C@@H]2C(=O)O[C@@H](c3ccccc3)[C@@H](c3ccccc3)N2[C@@H](c2ccc(O)cc2)[C@]12C(=O)Nc1ccc(C#CCCO)cc12,0.526,0.0418,0.198,0.0704 (inactive),-0.818,-0.572,-0.326,-0.561,0.0898,0.629,-0.336,0.142,0.185,-0.314,0.107,-0.124,0.0982,-0.161,-0.428,-0.503
C=CC[C@]1(C(N)=O)N=C(c2ccc(OCCCO)cc2)O[C@H]1c1ccccc1,1.3,0.351,1.11,0.27 (inactive),-0.304,-0.195,-1.03,-0.882,-0.539,1.08,-0.434,-0.31,-0.524,0.27,-0.665,-0.0685,0.401,0.041,1.59,0.947
CC1CC/C=C\[C@H]2OC34C=CCN(c5ccc6ccccc6c5)C(=O)[C@H]3N(CCO)C(=O)[C@@H]4C2C(=O)O1 (stereo not given in full),1.76,-0.122,0.915,-0.538 (inactive),-0.681,-0.844,-1.13,-0.391,-1.02,0.838,-0.619,-0.626,-2.09,-0.832,-0.202,-0.205,0.192,0.831,3.26,-1.01
